Our source for the growth values is PubChem BioAssay (NCI).

Among the test systems are NCI-H23 lung; NCI-H226 lung; NCI-H322M lung; HOP-62 NSCLC; NCI-H460 lung; HOP-92 NSCLC; NCI-H522 lung; A549/ATCC NSCLC; 786-0 renal; COLO 205 colon; DU-145 prostate; K-562 leukemia; MALME-3M melanoma; MDA-MB-231 breast; RXF 393 renal; SF-268 CNS; SF-295 CNS; SF-539 CNS; UACC-257 melanoma; M14 melanoma.
What all share (assay): NCI-60 one-dose screen, 48 h (100 = growth as untreated, 0 = no growth, -100 = all killed)
Common to all, as to conditions: 10 µM unless noted

Compounds without any hit were thinned out: in the full panel of roughly 83,000, 20% have a hit.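 Each cell line was grown in a 96-well plate and treated with one concentration of compound for 48 hours. Values below 10 were considered active.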 Values without a mark were called inactive. The source made the active and inactive calls.

As to `O=C(NCCN1CCOCC1)OCc1ccc2c(Cl)cc(Cl)c(O)c2n1`, the growth with NCI-H23 lung is 72.8%; in the assay with NCI-H226 lung, 94.6%; in the assay with NCI-H322M lung it was 66.9%; in the assay with HOP-62 NSCLC, 47.8%; in the assay on NCI-H460 lung it was 63.7%; in the assay with HOP-92 NSCLC it was 77.3%. In addition, the growth in the assay with NCI-H522 lung is 81%; in the assay with A549/ATCC NSCLC, 56.8%; with 786-0 renal it was 81.9%; with COLO 205 colon it was 109%; in the assay on DU-145 prostate, 57.7%; in the assay with K-562 leukemia, 31.7%. Further, the growth in the assay with MALME-3M melanoma was 73.4%; in the assay with MDA-MB-231 breast it was 93.8%; with RXF 393 renal, 77.3%; in the assay on SF-268 CNS it was 57.3%; in the assay with SF-295 CNS, 49.2%; with SF-539 CNS, 77.9%. For the same compound, the growth with UACC-257 melanoma is 89.1%; in the assay on M14 melanoma it was 54.6%.
`COCCn1cc(-c2nc(-c3c[nH]c4ncccc34)cs2)c2ccccc21`: the growth was 40.7% in the assay with NCI-H23 lung; 48.2% with NCI-H226 lung; 43.4% in the assay on NCI-H322M lung; 47.2% with HOP-62 NSCLC; 22.6% in the assay on NCI-H460 lung; 2.56% (active) in the assay with HOP-92 NSCLC. For the same compound, the growth was 46.7% in the assay on NCI-H522 lung; 52.2% in the assay on A549/ATCC NSCLC; 77.9% in the assay with 786-0 renal; 24.8% in the assay with COLO 205 colon; 85.5% in the assay with DU-145 prostate; 28.5% in the assay with K-562 leukemia. Further, the growth in the assay on MALME-3M melanoma is 97.8%; with MDA-MB-231 breast it was 22.5%; with RXF 393 renal it was 51.6%; in the assay on SF-268 CNS it was 63.9%; with SF-295 CNS, 68.8%; with SF-539 CNS, 68.4%. Besides, the growth was 87.3% in the assay with UACC-257 melanoma and 68.6% with M14 melanoma.
As for `Cc1nn(C)c2ncnc(N/N=C/c3cccc(O)c3O)c12`, the growth with NCI-H23 lung was 20.8%; with NCI-H226 lung it was 42.7%; in the assay on NCI-H322M lung it was 14.7%; with HOP-62 NSCLC, 4.24% (active); in the assay on NCI-H460 lung it was 2.65% (active); in the assay on HOP-92 NSCLC, 23.3%. For the same compound, the growth in the assay with NCI-H522 lung is 19.9%; in the assay on A549/ATCC NSCLC, 20.9%; with 786-0 renal, 2.11% (active); with COLO 205 colon it was -3.31% (active); in the assay with DU-145 prostate, 18.1%; with K-562 leukemia it was 12.7%. Further, the growth in the assay on MALME-3M melanoma is -11.5% (active); in the assay on MDA-MB-231 breast, 24.7%; with RXF 393 renal, 11%; with SF-268 CNS, 6.68% (active); with SF-295 CNS, 18.3%; in the assay on SF-539 CNS, 5.37% (active). In addition, the growth was 3.75% (active) in the assay on UACC-257 melanoma and -48.5% (active) in the assay with M14 melanoma.
Consider `COc1cc([C@@H](CCO)C[C@H](C)c2ccc3ccccc3c2)cc(OC)c1OC`, for which the growth with NCI-H23 lung was 54.6%; in the assay with NCI-H226 lung it was 56.4%; in the assay on NCI-H322M lung it was 46.7%; in the assay with HOP-62 NSCLC it was 40.6%; in the assay on NCI-H460 lung it was 17.3%; with HOP-92 NSCLC, 30.8%. Moreover, the growth was -7.95% (active) in the assay with NCI-H522 lung; 46.8% with A549/ATCC NSCLC; 28% in the assay with 786-0 renal; 16.1% in the assay with COLO 205 colon; 47.1% in the assay on DU-145 prostate; 12.1% with K-562 leukemia. For the same compound, the growth in the assay with MALME-3M melanoma was 44.5%; in the assay on MDA-MB-231 breast, 43.8%; in the assay on RXF 393 renal, 32.3%; in the assay with SF-268 CNS it was 48.9%; in the assay with SF-295 CNS it was 19.6%; with SF-539 CNS, 9.87% (active). For the same compound, the growth in the assay on UACC-257 melanoma was 60.6%; in the assay on M14 melanoma, 15.5%.
Take `O=C(Nc1ccc(Nc2ccncc2)cc1)c1ccc(Nc2ccnc3ccc([N+](=O)[O-])cc23)cc1`: the growth in the assay with NCI-H23 lung is 86.9%; in the assay with NCI-H226 lung it was 89.8%; with NCI-H322M lung, 116%; in the assay on HOP-62 NSCLC, 113%; in the assay with NCI-H460 lung it was 68.2%; in the assay on HOP-92 NSCLC it was 87.7%. Also, the growth is 102% in the assay with NCI-H522 lung; 94.7% with A549/ATCC NSCLC; 99.2% with 786-0 renal; 131% with COLO 205 colon; 103% in the assay with DU-145 prostate; 80.5% in the assay on K-562 leukemia. Further, the growth in the assay on MALME-3M melanoma was 114%; in the assay with MDA-MB-231 breast, 80.5%; in the assay with RXF 393 renal, 116%; in the assay on SF-268 CNS, 97.6%; in the assay with SF-295 CNS, 106%; in the assay with SF-539 CNS, 85.5%. Moreover, the growth in the assay with UACC-257 melanoma is 101%; in the assay on M14 melanoma, 108%.
`Cc1ccc2nc(-c3ccc(C(=O)N/N=C/c4ccc([N+](=O)[O-])cc4)cc3)[nH]c2c1`: the growth was 101% in the assay on NCI-H23 lung; 104% with NCI-H226 lung; 104% in the assay on NCI-H322M lung; 108% in the assay with HOP-62 NSCLC; 102% with NCI-H460 lung; 91.9% with HOP-92 NSCLC. Besides, the growth is 95.1% with NCI-H522 lung; 106% in the assay with A549/ATCC NSCLC; 97.6% in the assay with 786-0 renal; 108% in the assay on COLO 205 colon; 103% in the assay with DU-145 prostate; 101% in the assay with K-562 leukemia. In addition, the growth in the assay with MALME-3M melanoma is 92.2%; in the assay on MDA-MB-231 breast, 97.3%; with RXF 393 renal, 104%; in the assay with SF-268 CNS, 101%; in the assay on SF-295 CNS, 111%; in the assay on SF-539 CNS, 97.5%. The figures for the growth in the assay with UACC-257 melanoma and with M14 melanoma were 108% and 102%, respectively.
Consider `CNCC[C@H](Oc1cccc2ccccc12)c1cccs1`, for which the growth in the assay on NCI-H23 lung is 80.6%; with NCI-H226 lung, 96.7%; with NCI-H322M lung, 98.2%; in the assay on HOP-62 NSCLC, 128%; with NCI-H460 lung, 104%; with HOP-92 NSCLC, 52.5%. Also, the growth in the assay on NCI-H522 lung is 81.4%; with A549/ATCC NSCLC it was 96.4%; with 786-0 renal it was 82.9%; in the assay on COLO 205 colon it was 102%; in the assay with DU-145 prostate, 115%; with K-562 leukemia it was 54.7%. Further, the growth in the assay on MALME-3M melanoma was 113%; in the assay with MDA-MB-231 breast, 7.37% (active); in the assay on RXF 393 renal, 72.3%; in the assay with SF-268 CNS, 88.2%; in the assay on SF-295 CNS, 94.1%; in the assay with SF-539 CNS, 97.5%. Also, the growth in the assay with UACC-257 melanoma was 90.1%; with M14 melanoma, 104%.
Turning to `Nc1nc(N(Cc2ccccc2)c2ccccc2)c2cn[nH]c2n1`, the growth with NCI-H23 lung was 81.7%; in the assay with NCI-H226 lung it was 98.3%; with NCI-H322M lung, 94.2%; in the assay with HOP-62 NSCLC, 70%; in the assay with NCI-H460 lung, 75.8%; with HOP-92 NSCLC it was 62.1%. Moreover, the growth with NCI-H522 lung was 90.1%; with A549/ATCC NSCLC, 71.4%; in the assay on 786-0 renal, 72.3%; with COLO 205 colon it was 58.8%; in the assay on DU-145 prostate, 88.2%; with K-562 leukemia, 23.9%. Moreover, the growth in the assay on MALME-3M melanoma is 62.8%; in the assay on MDA-MB-231 breast, 62.1%; with RXF 393 renal, 67.6%; in the assay on SF-268 CNS, 73.8%; with SF-295 CNS, 51.5%; in the assay with SF-539 CNS it was 68.8%. For the same compound, the growth with UACC-257 melanoma is 99.7%; in the assay with M14 melanoma, 33.5%.
